Active and inactive are the calls of the source.
Columns and labels:
[1] = small molecules captured by biotinylated probe aFSTL3 – biochemical, small-molecule microarray, fluorescence 635/667, stem cell growth factor project, primary screen (AID 1064); conditions: higher = more signal;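 further: measures binding of the biotinylated anti-FSTL3 antibody to printed compounds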
[2] = binders from COS7 lysate, DM2A8 probe, primary screen, torsin A project, cell lysate, small-molecule microarray, fluorescence 635/667 (AID 1065); conditions: higher = more signal, COS7 lysate expressing mutant human TOR1A
[3] = small molecules captured by biotinylated probe aFGF2 – biochemical, small-molecule microarray, fluorescence 635/667, stem cell growth factor project, primary screen (AID 1067); conditions: higher = more signal;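 further: measures binding of biotinylated aFGF2 protein to printed compounds on slides; z-score merges feature fluorescence and signal-to-noise across triplicate slides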
[4] = small molecules captured by biotinylated probe aFGF10 – biochemical, small-molecule microarray, fluorescence 635/667, stem cell growth factor project, primary screen (AID 1071); conditions: higher = more signal;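 further: score merges 667 nm spot intensity and signal to noise from triplicate slides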
[5] = biological target: Neurogenic locus notch homolog protein 2 (Homo sapiens) (UniProt Q04721); assay: small molecules binding Notch2 protein – biochemical, small-molecule microarray, 635 nm fluorescence, stem cell growth factors, primary screen (AID 1073); conditions: higher = more signal
[6] = biological target: Pro-neuregulin-1, membrane-bound isoform (Homo sapiens) (UniProt Q02297); assay: small molecules binding neuregulin-1 protein – biochemical, small-molecule microarray, fluorescence 635/667, psychiatric disease protein project, primary screen (AID 1075); conditions: NRG1 binding, 635 nm fluorescence, higher = more signal;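 further: score combines 667 nm spot fluorescence with signal to noise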
[7] = system: Neuregulin-1 EGF-like domain; assay: small molecules binding NRG1 EGF domain – biochemical, small-molecule microarray, 635 nm fluorescence, primary screen (AID 1081); conditions: higher = more signal;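 further: binding of the protein to compounds printed on small-molecule microarray slides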
[8] = FRG1 expression reporter modulators in myotubes – cell-based, C2C12 myotubes, firefly/Renilla luciferase, luminescence, FRG1 inhibition for FSHD, primary screen (AID 1084); conditions: FRG1 promoter luciferase, higher = more signal, called active from +8 up or from −8 down
[9] = small molecules captured by biotinylated probe aFST – biochemical, small-molecule microarray, fluorescence 635/667, stem cell growth factor project, primary screen (AID 1086); conditions: higher = more signal;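 further: score merges 667 nm fluorescence with signal-to-noise of each printed compound spot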
[10] = binders of probe aHhip on microarray, primary screen, stem cell growth factor project, biochemical, small-molecule microarray, fluorescence 635/667 (AID 1087); conditions: higher = more signal;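 further: score merges spot fluorescence at 667nm with spot signal to noise ratio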
[11] = system: PRMT1 (protein arginine N-methyltransferase 1); assay: small molecules binding arginine methyltransferase PRMT1 – biochemical, small-molecule microarray, 635 nm fluorescence, primary screen (AID 1088); conditions: higher = more signal;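 further: binding of Prmt1 protein to compounds spotted on small-molecule microarray slides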
[12] = growth effects on S. cerevisiae YJM789 – YJM789 clinical isolate, OD600, 24 h, basal, primary screen (AID 1089); conditions: higher = more signal, called active from +8 up or from −8 down;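 further: growth of clinical yeast isolate S. cerevisiae YJM 789 seeded 1000 cells per well; test concentration not given here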
[13] = S. pombe growth modifiers, basal conditions – strain 972, OD600, 24 h, no modulator, primary screen (AID 1090);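 further: basal condition with compound alone and no growth modifier present; test concentration not given here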; conditions: S. pombe 972 growth, higher = more signal, called active from +8 up or from −8 down
[14] = budding yeast growth modifiers under rapamycin – strain BY4716, OD600, 96 h, primary screen (AID 1091); further: test concentration not given here; conditions: S. cerevisiae BY4716 + rapamycin, higher = more signal, called active from +8 up or from −8 down
[15] = biological target: Torsin-1A-interacting protein 2 (Homo sapiens) (UniProt Q8NFQ8); assay: small molecules binding lysate-expressed LULL1 – cell lysate, human LULL1 lysate, 635/667 nm fluorescence, primary screen (AID 1092); conditions: small-molecule microarray, hLULL1 lysate binding, 635 nm fluorescence; higher = more signal;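 further: probe is lysate of COS7 cells overexpressing human LULL1; score merges per-feature 667 nm fluorescence with signal-to-noise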
[16] = optical density change of DRC41 E. coli – strain DRC41, OD650, 24 h, E. coli filamentation project, primary screen (AID 1093);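 further: MC1000 strain lacking acrAB efflux and sulA so SOS filamentation is blocked; test concentration not given here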; conditions: E. coli DRC41 growth, higher = more signal, called active from +8 up or from −8 down
[17] = probe aLefty2 binding to arrayed compounds – biochemical, biotinylated probe, 635/667 nm fluorescence, primary screen (AID 1094); conditions: small-molecule microarray, higher = more signal;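 further: score merges spot fluorescence near 667 nm with spot signal-to-noise ratio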
[18] = system: Noggin (protein binding on small-molecule microarray); assay: small molecules binding Noggin protein – biochemical, 635/667 nm fluorescence, primary screen (AID 1095); conditions: 635 nm fluorescence, higher = more signal;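 further: score merges 667 nm feature fluorescence with signal to noise over triplicate slides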
[19] = biological target: Neurogenic locus notch homolog protein 3 (Homo sapiens) (UniProt Q9UM47); assay: small molecules binding NOTCH3 protein – biochemical, 635/667 nm fluorescence, primary screen (AID 1096); conditions: small-molecule microarray, 635 nm fluorescence, higher = more signal
[20] = probe aEGFR binding to arrayed compounds – biochemical, biotinylated probe, 635/667 nm fluorescence, primary screen (AID 1097); conditions: small-molecule microarray, higher = more signal;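 further: probe is a biotinylated anti-EGFR antibody binding compounds printed on slides; score combines fluorescence near 667 nm and signal to noise of each spot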

Sequence of Torsin-1A-interacting protein 2 (Homo sapiens) (Q8NFQ8 whole entry, looked up): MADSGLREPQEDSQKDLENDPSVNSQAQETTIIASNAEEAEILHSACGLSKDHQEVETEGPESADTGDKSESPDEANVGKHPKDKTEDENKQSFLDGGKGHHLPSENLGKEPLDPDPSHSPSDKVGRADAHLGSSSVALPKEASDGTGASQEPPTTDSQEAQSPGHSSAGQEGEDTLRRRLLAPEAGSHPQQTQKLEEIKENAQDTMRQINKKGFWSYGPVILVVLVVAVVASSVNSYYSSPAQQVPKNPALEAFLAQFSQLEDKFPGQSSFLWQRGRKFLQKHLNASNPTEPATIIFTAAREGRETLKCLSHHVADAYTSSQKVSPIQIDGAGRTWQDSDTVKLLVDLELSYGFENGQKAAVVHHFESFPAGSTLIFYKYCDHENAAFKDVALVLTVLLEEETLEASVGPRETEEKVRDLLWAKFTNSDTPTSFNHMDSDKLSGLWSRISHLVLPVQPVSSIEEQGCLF
Sequence of Neurogenic locus notch homolog protein 3 (Homo sapiens) (Q9UM47 whole entry, looked up): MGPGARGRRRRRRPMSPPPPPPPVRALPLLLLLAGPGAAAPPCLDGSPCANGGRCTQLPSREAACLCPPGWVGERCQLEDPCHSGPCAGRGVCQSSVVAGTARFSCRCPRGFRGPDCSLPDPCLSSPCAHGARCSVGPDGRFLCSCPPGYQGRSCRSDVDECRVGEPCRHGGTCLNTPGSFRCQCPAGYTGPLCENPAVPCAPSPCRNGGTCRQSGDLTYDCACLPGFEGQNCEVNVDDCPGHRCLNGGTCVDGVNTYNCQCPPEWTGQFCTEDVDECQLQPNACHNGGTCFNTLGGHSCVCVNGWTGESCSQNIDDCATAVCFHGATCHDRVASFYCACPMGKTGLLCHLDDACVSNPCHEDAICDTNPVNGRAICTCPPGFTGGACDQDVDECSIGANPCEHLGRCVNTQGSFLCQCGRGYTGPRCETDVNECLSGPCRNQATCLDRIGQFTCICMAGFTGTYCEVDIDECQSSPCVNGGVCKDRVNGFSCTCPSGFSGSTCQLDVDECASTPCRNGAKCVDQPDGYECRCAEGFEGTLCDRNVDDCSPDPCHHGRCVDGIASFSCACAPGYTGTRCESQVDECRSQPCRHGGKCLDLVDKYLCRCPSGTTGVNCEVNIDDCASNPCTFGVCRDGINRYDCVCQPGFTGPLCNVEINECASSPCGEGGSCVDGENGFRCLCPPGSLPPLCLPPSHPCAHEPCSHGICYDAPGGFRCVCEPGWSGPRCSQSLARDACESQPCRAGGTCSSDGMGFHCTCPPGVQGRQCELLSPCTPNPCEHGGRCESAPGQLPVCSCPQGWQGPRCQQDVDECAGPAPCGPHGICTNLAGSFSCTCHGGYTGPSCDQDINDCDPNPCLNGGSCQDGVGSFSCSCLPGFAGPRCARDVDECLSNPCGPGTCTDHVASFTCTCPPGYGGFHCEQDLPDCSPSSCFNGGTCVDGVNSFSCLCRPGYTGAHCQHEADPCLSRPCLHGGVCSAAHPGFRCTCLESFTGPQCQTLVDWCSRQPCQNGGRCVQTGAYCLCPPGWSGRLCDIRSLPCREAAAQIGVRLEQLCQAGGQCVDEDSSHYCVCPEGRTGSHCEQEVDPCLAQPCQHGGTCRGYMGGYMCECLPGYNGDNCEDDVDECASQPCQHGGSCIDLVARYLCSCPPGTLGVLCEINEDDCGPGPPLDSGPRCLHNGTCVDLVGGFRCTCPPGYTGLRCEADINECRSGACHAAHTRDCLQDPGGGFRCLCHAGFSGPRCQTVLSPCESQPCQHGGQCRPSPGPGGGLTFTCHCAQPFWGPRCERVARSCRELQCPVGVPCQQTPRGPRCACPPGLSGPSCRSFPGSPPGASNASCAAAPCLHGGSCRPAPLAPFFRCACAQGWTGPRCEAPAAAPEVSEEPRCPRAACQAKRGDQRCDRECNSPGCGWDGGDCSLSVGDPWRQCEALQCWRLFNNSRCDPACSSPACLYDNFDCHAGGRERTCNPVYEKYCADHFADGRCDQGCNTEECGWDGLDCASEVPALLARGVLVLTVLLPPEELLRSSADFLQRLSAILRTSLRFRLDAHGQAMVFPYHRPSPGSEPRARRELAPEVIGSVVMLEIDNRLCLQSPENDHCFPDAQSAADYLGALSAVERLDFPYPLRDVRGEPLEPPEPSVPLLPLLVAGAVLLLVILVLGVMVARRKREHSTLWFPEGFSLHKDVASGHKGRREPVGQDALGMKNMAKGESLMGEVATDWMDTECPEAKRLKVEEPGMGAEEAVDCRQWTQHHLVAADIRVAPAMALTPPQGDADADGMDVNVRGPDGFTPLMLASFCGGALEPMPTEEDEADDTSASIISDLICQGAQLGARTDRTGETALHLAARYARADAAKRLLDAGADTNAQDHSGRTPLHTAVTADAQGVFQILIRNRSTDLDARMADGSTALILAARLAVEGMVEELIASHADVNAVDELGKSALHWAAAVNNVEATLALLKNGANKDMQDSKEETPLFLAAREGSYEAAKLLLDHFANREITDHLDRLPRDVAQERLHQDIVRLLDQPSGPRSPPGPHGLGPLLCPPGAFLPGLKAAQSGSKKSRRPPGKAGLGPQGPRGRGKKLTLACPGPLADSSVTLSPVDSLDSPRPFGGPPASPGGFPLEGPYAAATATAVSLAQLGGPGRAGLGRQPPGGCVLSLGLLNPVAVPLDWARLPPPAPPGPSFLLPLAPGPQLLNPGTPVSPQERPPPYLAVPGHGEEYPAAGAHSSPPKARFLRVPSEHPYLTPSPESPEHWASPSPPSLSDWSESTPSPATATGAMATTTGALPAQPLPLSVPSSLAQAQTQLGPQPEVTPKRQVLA
Sequence of Pro-neuregulin-1, membrane-bound isoform (Homo sapiens) (Q02297 whole entry, looked up, the tested form may be a part, canonical isoform): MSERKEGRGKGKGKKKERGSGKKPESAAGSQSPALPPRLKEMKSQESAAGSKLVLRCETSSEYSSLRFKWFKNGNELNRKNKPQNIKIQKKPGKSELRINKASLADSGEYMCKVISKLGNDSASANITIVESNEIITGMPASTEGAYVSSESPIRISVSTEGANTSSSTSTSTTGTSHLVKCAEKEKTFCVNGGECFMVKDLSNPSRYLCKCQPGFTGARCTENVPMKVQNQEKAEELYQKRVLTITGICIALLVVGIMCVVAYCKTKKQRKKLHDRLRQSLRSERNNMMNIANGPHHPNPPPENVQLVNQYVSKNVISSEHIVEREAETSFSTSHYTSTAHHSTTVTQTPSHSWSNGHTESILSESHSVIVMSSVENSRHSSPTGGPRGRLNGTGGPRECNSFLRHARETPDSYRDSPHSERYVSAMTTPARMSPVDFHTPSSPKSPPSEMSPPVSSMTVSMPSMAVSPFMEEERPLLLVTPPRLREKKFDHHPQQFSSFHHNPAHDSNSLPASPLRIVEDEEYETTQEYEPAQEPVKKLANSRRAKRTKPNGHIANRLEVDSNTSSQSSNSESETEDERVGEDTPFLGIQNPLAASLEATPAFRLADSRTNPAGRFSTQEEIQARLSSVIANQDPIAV

Structure (SMILES) | composite z-score [1] | composite z-score [2] | composite z-score [3] | composite z-score [4] | composite z-score [5] | composite z-score [6] | composite z-score [7] | z-score [8] | composite z-score [9] | composite z-score [10] | composite z-score [11] | z-score [12] | z-score [13] | z-score [14] | composite z-score [15] | z-score [16] | composite z-score [17] | composite z-score [18] | composite z-score [19] | composite z-score [20]
COC(=O)[C@@]1(Cc2ccc(F)cc2)[C@H]2c3cc(C(=O)N(C)C)n(CCCNc4ccc(C(F)(F)F)cc4Cl)c3C[C@H]2CN1C(=O)c1ccccc1 | 0.785 | 0.34 | 0.311 | 0.754 | 1.75 | 1.16 | 1.27 | 0.452 (inactive) | 1.55 | -0.114 | 1.41 | 0.406 (inactive) | 1.06 (inactive) | 5.11 (inactive) | 3.36 | -1.3 (inactive) | 0.555 | 0.282 | 1.02 | 0.361
CCCCN1CC=CC23O[C@@H]4/C=C\CCCOC(=O)C4[C@H]2C(=O)N(C(C)CO)[C@@H]3C1=O (stereo not given in full) | -0.0235 | -0.809 | -0.0963 | -0.272 | -0.327 | 0.223 | 1.19 | -1.01 (inactive) | -0.375 | -0.261 | -0.376 | -0.0849 (inactive) | -0.958 (inactive) | -0.417 (inactive) | -0.0431 | 0.315 (inactive) | -0.282 | 0.16 | -0.0087 | -0.233
O=C(NCC(F)(F)F)[C@@H]1c2ccccc2C(=O)N(Cc2ccccc2)[C@H]1c1ccc(CO)cc1 | 1.16 | 0.299 | -0.0637 | -0.358 | -0.514 | 0.0291 | 0.432 | -1.3 (inactive) | -0.419 | -0.0078 | 1.04 | -0.526 (inactive) | 0.0532 (inactive) | 0.13 (inactive) | 2.35 | 0.544 (inactive) | -0.0192 | -1.34 | -0.612 | -0.194
COC(=O)[C@@]1(Cc2ccc(F)cc2)[C@H]2c3cc(C(=O)N4CCCC4)n(Cc4ccc(Cl)c(C(F)(F)F)c4)c3C[C@H]2CN1C(=O)c1ccccc1 | 2 | 0.554 | 0.713 | 1.04 | 1.73 | 1.61 | 1.14 | 0.339 (inactive) | 2.44 | 3.55 | 0.444 | 0.307 (inactive) | 2.12 (inactive) | 3.84 (inactive) | 3.26 | -0.482 (inactive) | 1.12 | -0.21 | 1.07 | 0.915
[N-]=[N+]=Nc1ccccc1[C@@H]1OC(c2ccc(OCCCO)cc2)=N[C@]1(CCS(=O)(=O)c1ccccc1)C(=O)N1CCCCC1 | 1.78 | 1.25 | 0.206 | 0.77 | 1.6 | 1.37 | 1.29 | -1.72 (inactive) | 1.18 | -0.249 | 1.56 | 0.436 (inactive) | 1.15 (inactive) | 2.83 (inactive) | 2.83 | 0.106 (inactive) | 0.799 | 0.237 | 1.05 | 0.292
C[N+](C)(C)CCCC[C@@H]1NC(=O)[C@@H]2C[C@H](C(=O)NCCCCCCNC(=O)CS)[C@H](c3cccc(OCCO)c3)N2C1=O | -0.145 | 0.976 | -0.132 | -0.459 | -0.395 | 0.612 | 1.36 | -0.944 (inactive) | -0.713 | -0.0193 | 1.12 | -1.33 (inactive) | -0.333 (inactive) | -0.485 (inactive) | 1.09 | -0.102 (inactive) | -0.21 | 1.84 | -0.0644 | -0.233
CC(c1ccccc1)C(O)C1C=CC2C(=O)N(Cc3ccccc3)C(=O)C2N1n1cnnc1 (stereo not given) | -0.0479 | 0.327 | -0.0165 | 0.351 | 1.07 | 0.446 | 1.01 | -0.0355 (inactive) | 0.541 | 0.0373 | 0.418 | -1.04 (inactive) | -0.0262 (inactive) | 0.496 (inactive) | 1.6 | -1.27 (inactive) | 0.0524 | 0.483 | 0.728 | 0.08
NC(=O)NCC#Cc1ccc2c(c1)[C@]1(C(=O)N2)[C@H](c2ccc(O)cc2)N2[C@H](c3ccccc3)[C@H](c3ccccc3)OC(=O)[C@H]2[C@@H]1C(=O)N1CCN(c2ncccn2)CC1 | 0.687 | 0.585 | 0.0021 | 0.516 | 0.0269 | 0.302 | 0.562 | -1.09 (inactive) | 0.38 | -0.191 | 1.01 | 0.113 (inactive) | -0.923 (inactive) | 1.6 (inactive) | 1.45 | 1.1 (inactive) | 0.28 | -0.228 | -0.334 | 0.0193
O=C(NCC(O)CO)[C@@]1(Cc2ccccc2)N=C(c2ccc(OCCCO)cc2)O[C@H]1c1ccccc1 (stereo not given in full) | 1.32 | 0.691 | 0.16 | 0.36 | -0.0617 | 1.39 | 1.26 | -1.89 (inactive) | 1.08 | 0.415 | 0.814 | -0.738 (inactive) | -0.456 (inactive) | -1.26 (inactive) | 3.57 | 1.62 (inactive) | 0.491 | 0.431 | -0.376 | 0.298
